Results reported in the supplement of paper PMC11732987, “Enantioselective OTUD7B fragment discovery through chemoproteomics screening and high-throughput optimisation” (Communications Chemistry, 2025).

Key:
Assay in all cases: log2 ratio of Biotin-Ahx-Ub-VS probe labelling (fragment/DMSO); higher = less target engagement (more negative = stronger competition), active = hit call of the paper (q ≤ 0.05, log2 ratio ≤ -1)
Details in all cases: compound concentration: 200 uM; treatment time: 3 h
USP42 = molecular target: T1, USP42 (UniProt Q9H9J4)
T1 sequence (whole entry): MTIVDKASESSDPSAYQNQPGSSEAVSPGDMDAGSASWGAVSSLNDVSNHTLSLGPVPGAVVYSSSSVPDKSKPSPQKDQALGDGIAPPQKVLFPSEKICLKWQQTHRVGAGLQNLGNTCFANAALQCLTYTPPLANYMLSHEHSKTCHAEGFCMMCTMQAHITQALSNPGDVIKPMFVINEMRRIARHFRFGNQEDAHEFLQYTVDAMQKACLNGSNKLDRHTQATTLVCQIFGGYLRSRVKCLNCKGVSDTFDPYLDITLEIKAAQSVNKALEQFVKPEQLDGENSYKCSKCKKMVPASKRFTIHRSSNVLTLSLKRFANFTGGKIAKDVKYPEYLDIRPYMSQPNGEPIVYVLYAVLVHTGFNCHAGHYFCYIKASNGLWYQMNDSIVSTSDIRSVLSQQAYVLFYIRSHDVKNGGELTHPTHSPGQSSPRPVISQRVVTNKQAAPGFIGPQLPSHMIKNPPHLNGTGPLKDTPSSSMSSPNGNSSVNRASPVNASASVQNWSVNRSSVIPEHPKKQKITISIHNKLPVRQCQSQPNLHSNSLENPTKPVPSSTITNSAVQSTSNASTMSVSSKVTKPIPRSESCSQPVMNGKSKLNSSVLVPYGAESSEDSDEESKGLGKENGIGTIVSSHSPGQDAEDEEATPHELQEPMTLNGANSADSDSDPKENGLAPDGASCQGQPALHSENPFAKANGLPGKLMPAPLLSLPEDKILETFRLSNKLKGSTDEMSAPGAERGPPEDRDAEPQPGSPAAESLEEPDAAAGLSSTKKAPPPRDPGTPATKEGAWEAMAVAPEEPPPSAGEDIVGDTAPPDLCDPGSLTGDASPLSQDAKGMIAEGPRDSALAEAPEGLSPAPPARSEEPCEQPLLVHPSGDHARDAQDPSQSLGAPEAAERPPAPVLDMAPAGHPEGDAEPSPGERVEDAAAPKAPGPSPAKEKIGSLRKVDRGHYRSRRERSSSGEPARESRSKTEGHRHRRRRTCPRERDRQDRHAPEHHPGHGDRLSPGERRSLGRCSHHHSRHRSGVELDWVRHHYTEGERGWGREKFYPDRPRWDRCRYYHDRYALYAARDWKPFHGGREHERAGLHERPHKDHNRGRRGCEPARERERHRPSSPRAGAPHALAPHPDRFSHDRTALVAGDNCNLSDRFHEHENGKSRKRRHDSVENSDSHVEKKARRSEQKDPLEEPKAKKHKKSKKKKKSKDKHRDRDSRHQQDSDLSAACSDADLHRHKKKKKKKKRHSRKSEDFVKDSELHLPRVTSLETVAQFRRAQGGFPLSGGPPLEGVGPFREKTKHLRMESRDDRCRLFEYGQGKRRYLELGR
How it was run: (§1)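 Labelling with Biotin-Ahx-Ub-VS (0.5 µM final, 1 h) followed a 3 h triplicate treatment of HEK293T lysate (495 µg per sample, Tris/CHAPS/IGEPAL buffer with protease inhibitors) with fragment at 200 µM or vehicle. Labelled DUBs were NeutrAvidin-enriched, digested with LysC and trypsin, and run by diaPASEF LC-MS/MS. The values, average log2 fragment/vehicle ratios by unpaired t-test, come from global-median-normalised Spectronaut label-free quantities. Proteins with ≥2 unique peptides were used.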

USP46 = USP46 (UniProt P62068)
How it was run: as §1

USP47 = molecular target: T2, USP47 (UniProt Q96K76)
T2 sequence (whole entry): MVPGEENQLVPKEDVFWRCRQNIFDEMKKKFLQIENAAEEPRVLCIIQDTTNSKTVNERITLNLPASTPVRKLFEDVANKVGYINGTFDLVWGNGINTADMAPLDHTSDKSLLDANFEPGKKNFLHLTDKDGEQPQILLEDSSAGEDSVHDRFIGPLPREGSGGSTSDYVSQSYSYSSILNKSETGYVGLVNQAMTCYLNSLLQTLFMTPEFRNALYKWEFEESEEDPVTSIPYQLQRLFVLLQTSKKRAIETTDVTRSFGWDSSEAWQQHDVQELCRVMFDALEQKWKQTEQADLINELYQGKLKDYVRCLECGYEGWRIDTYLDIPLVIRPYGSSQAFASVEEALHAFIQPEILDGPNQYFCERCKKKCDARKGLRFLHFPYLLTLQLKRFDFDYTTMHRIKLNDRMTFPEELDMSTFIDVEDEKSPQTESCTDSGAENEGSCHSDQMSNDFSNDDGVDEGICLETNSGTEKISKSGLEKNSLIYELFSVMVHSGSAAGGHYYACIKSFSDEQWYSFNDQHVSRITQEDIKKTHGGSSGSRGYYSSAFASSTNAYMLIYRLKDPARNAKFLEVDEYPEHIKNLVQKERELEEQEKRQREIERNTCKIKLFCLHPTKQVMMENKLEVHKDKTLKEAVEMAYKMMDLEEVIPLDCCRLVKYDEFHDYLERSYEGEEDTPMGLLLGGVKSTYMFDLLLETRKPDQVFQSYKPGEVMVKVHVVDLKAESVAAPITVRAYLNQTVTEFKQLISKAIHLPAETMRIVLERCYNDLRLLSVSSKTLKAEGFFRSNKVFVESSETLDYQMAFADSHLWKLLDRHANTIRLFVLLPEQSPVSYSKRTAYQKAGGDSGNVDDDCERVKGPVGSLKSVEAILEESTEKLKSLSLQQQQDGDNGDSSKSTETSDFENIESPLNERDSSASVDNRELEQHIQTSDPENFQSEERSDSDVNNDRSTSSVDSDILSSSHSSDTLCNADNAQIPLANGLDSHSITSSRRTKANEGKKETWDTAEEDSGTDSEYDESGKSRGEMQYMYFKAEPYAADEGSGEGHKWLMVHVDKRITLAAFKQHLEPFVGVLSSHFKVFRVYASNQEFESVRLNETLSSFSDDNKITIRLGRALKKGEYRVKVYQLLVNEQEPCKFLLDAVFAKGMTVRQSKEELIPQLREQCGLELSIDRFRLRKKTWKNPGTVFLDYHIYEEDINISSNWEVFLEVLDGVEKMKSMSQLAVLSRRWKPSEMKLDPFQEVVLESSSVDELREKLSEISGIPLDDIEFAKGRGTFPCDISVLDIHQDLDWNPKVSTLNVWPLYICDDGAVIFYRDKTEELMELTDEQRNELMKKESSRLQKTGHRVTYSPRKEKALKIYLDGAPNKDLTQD
How it was run: as §1

USP48 = molecular target: T3, USP48 (UniProt Q86UV5)
T3 sequence (whole entry): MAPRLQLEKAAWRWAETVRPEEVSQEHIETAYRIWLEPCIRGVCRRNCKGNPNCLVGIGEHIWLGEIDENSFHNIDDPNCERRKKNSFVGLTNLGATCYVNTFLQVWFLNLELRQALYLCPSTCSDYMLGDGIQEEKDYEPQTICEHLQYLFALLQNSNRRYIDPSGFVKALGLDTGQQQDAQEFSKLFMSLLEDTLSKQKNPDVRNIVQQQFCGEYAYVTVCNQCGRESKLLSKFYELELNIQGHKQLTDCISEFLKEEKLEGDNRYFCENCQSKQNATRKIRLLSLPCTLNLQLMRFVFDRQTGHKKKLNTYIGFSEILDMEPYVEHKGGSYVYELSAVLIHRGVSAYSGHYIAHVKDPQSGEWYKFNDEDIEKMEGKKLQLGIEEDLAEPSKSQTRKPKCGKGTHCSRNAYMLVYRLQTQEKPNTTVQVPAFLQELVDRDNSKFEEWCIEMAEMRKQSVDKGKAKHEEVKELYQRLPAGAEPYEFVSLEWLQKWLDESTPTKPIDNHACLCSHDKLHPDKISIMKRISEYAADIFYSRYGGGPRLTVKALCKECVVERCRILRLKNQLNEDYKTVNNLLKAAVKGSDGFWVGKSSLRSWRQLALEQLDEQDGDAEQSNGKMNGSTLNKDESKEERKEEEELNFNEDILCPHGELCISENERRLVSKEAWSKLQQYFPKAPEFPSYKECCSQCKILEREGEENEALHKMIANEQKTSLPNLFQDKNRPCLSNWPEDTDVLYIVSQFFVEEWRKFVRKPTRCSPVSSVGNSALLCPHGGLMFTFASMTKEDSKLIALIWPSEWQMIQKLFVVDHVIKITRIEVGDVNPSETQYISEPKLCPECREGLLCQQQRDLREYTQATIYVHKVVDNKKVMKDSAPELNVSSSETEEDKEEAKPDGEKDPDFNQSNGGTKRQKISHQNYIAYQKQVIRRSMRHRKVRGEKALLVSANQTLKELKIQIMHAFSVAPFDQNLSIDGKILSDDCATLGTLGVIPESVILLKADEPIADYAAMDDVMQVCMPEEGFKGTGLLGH
How it was run: as §1

USP5 = molecular target: T4, USP5 (UniProt P45974)
T4 sequence (whole entry): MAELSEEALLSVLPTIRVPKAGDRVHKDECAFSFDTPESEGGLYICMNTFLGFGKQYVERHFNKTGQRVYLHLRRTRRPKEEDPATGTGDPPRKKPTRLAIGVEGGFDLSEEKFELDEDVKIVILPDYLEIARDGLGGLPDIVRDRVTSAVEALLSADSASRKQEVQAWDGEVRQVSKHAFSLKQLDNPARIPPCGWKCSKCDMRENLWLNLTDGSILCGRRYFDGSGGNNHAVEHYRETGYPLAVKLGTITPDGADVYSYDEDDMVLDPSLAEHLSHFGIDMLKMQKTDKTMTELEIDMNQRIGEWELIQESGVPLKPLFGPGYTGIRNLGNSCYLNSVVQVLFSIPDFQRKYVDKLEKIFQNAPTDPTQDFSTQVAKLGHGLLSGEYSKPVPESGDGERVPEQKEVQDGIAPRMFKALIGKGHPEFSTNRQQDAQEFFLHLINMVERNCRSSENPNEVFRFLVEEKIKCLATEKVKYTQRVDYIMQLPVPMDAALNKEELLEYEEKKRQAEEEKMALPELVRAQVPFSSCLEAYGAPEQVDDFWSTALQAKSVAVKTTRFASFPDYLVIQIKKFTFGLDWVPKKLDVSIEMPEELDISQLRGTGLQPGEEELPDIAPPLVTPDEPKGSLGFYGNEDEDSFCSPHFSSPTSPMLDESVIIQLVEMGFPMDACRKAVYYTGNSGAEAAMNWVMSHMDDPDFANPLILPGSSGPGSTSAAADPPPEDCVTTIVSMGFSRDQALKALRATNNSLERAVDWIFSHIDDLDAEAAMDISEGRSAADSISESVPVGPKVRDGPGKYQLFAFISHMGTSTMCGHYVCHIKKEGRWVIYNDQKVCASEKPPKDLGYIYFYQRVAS
How it was run: as §1

USP54 = USP54 (UniProt Q70EL1)
How it was run: as §1

USP7 = USP7 (UniProt Q93009)
How it was run: as §1

USP8 = molecular target: T5, USP8 (UniProt P40818)
T5 sequence (whole entry): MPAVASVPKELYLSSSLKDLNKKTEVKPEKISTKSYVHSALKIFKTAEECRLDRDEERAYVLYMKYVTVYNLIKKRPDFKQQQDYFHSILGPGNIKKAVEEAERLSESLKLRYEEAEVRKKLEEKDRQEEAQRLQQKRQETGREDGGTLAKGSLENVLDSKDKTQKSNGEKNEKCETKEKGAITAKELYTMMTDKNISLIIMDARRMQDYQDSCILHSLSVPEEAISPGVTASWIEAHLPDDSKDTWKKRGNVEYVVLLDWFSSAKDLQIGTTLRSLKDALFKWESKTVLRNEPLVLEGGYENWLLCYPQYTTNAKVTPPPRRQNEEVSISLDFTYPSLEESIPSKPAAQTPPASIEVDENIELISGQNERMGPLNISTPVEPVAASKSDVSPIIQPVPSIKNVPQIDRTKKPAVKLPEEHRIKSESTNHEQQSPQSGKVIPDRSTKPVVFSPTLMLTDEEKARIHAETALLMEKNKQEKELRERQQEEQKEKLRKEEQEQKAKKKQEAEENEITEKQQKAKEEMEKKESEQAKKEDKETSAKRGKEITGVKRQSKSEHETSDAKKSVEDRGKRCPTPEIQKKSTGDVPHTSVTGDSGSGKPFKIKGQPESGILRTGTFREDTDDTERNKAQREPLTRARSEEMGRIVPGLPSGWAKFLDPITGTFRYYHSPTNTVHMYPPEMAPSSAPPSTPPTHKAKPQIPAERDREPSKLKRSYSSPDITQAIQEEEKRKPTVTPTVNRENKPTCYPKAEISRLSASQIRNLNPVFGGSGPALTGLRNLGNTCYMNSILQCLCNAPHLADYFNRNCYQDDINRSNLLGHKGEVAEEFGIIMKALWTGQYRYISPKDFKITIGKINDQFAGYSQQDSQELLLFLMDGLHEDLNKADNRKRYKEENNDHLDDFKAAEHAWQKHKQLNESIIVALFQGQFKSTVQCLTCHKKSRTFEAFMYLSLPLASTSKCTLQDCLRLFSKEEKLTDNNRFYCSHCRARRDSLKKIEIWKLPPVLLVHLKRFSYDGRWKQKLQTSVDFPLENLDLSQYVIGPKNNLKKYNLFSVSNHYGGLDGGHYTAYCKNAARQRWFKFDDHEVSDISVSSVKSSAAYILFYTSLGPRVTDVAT
How it was run: as §1

USP9X = USP9X (UniProt Q93008)
How it was run: as §1

UniProt O00487 = molecular target: UniProt O00487
How it was run: as §1

Measured: log2 ratio of Biotin-Ahx-Ub-VS probe labelling

Sequence of UniProt O00487 (O00487 whole entry): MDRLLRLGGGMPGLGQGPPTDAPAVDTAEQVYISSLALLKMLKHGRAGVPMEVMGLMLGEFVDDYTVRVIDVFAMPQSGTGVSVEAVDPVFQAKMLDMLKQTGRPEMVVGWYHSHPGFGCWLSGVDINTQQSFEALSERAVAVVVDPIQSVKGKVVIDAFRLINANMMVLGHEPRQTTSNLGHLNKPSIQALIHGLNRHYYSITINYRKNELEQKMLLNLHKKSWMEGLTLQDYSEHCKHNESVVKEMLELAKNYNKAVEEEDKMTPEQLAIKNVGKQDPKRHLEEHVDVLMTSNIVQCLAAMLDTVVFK
Sequence of USP9X (Q93008 whole entry): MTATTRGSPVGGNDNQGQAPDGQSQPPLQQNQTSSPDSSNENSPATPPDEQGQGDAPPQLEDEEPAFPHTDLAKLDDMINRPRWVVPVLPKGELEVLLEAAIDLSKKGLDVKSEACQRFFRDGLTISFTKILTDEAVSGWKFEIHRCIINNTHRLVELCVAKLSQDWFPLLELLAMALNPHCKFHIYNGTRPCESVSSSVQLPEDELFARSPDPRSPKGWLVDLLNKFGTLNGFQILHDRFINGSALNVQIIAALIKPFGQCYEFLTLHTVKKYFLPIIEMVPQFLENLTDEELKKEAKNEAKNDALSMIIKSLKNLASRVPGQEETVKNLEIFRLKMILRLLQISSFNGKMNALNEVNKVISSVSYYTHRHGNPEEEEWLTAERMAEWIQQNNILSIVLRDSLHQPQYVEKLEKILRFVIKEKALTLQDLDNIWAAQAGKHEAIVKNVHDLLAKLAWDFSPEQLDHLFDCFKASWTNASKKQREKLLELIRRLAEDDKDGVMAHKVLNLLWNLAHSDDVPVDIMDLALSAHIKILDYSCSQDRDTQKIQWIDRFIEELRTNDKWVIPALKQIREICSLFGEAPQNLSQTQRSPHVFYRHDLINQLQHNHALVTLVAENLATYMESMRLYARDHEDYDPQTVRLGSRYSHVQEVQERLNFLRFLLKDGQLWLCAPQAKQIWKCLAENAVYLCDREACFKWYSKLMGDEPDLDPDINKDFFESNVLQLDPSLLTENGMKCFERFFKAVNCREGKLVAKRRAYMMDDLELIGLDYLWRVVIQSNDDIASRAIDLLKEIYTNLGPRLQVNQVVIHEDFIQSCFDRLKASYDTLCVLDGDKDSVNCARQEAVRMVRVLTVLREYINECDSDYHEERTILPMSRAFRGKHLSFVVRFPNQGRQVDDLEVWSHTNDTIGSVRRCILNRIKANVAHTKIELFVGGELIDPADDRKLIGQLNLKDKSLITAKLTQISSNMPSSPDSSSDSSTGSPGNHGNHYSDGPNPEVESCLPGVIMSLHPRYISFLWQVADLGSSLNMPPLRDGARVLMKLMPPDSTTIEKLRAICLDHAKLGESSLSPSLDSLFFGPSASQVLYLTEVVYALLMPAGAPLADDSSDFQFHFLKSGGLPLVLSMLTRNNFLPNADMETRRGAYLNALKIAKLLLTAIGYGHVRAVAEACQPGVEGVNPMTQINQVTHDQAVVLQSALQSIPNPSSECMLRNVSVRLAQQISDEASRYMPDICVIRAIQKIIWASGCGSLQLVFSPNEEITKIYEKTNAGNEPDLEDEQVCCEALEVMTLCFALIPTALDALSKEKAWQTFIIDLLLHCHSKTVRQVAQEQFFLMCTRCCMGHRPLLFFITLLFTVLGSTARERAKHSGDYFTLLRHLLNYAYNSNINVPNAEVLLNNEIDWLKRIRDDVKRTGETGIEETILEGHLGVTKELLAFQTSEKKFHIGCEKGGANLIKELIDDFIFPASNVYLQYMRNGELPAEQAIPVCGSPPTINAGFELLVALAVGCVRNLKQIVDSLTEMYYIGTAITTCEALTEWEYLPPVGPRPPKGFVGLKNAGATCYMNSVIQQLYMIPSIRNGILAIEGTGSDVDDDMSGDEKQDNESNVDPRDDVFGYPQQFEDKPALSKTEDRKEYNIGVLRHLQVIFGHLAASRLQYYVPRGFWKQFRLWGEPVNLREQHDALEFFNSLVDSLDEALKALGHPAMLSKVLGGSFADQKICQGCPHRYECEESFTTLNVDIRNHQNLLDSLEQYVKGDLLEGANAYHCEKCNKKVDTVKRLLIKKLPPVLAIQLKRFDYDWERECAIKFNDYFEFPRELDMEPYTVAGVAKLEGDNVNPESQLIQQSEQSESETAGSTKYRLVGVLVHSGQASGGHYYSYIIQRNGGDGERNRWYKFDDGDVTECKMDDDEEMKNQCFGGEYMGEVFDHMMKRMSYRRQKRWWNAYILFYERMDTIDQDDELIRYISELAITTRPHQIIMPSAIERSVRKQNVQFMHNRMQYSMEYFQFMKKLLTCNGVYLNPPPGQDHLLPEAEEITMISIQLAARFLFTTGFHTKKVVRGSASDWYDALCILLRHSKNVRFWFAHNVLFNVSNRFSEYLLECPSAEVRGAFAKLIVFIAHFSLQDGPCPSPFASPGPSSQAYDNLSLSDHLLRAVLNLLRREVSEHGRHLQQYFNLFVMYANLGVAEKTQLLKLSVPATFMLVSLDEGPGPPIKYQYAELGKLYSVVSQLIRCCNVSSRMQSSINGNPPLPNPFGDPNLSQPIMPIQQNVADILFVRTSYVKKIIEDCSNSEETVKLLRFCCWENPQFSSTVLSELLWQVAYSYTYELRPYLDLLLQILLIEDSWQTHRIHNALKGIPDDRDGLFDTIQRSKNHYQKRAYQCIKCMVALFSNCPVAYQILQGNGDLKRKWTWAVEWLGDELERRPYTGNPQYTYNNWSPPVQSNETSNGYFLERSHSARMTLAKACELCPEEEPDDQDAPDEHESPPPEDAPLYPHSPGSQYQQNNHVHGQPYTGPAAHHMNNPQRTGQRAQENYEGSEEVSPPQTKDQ
Sequence of USP54 (Q70EL1 whole entry): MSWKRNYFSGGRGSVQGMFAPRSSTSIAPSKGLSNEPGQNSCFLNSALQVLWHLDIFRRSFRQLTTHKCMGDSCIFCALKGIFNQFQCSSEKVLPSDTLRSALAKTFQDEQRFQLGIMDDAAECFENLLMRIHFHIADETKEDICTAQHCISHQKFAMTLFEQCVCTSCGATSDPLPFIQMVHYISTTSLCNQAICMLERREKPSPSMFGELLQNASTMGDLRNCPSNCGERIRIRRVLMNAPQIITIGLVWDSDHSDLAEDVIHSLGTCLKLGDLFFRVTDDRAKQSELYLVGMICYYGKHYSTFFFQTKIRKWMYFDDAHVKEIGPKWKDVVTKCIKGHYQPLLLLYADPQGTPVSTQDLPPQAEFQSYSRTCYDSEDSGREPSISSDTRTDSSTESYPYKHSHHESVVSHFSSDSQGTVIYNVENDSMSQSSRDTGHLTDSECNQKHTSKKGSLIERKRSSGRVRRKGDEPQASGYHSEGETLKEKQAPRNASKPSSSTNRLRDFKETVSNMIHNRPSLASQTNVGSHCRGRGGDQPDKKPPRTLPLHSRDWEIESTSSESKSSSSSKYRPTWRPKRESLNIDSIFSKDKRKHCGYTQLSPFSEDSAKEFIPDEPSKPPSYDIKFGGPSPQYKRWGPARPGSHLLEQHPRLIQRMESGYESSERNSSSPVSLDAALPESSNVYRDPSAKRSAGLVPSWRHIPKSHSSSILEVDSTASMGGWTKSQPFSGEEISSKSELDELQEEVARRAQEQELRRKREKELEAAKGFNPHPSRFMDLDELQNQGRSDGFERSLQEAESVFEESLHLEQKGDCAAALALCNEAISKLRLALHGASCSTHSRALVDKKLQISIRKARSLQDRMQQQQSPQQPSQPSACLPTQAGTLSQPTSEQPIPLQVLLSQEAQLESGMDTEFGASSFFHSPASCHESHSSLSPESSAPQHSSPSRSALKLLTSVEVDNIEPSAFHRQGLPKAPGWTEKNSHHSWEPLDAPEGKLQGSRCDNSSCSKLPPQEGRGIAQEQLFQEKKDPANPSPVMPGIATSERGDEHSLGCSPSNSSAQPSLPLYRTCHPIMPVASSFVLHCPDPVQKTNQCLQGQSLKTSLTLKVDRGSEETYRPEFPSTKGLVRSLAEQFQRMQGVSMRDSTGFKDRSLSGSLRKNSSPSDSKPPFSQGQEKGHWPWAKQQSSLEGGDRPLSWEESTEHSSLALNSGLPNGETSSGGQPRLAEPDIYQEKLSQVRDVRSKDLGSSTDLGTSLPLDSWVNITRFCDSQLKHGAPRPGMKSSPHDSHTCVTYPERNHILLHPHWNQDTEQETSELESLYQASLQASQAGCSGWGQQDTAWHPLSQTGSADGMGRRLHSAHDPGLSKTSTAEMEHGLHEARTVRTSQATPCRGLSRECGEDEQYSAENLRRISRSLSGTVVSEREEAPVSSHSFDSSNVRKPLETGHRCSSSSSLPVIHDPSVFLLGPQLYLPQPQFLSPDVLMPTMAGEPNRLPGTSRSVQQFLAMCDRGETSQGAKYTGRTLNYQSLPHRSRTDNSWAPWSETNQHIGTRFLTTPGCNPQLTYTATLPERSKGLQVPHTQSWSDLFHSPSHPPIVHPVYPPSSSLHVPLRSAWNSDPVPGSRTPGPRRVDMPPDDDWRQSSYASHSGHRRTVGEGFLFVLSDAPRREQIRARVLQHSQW
Sequence of USP46 (P62068 whole entry): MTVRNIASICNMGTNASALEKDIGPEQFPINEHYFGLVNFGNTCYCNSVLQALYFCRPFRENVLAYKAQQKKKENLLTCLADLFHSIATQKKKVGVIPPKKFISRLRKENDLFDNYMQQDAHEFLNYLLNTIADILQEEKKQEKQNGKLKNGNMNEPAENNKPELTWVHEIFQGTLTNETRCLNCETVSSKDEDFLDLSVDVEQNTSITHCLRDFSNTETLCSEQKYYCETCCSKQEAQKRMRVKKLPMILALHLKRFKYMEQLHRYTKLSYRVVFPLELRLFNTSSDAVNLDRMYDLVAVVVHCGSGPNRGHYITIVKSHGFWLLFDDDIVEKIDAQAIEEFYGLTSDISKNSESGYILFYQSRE

Cc1ccn2cc(CNC(=O)CCl)nc2c1.Cl
inactive: USP42 0.192 | USP46 -0.0106 | USP47 -0.5 | USP48 -0.153 | USP5 0.0336 | USP54 0.581 | USP7 -0.341 | USP8 -0.325 | USP9X -0.141 | UniProt O00487 -0.0788
